According to PubChem BioAssay (NCATS):
Where “and” joins values, the source holds several entries; their conditions need not be identical. Equal values may be shown once. Records with an inconclusive call do not appear. Entries that show only a call come without a potency. Calls of active or inactive are those of the source. Unless noted, calls come from the whole dose curve.

Columns and labels:
[1] = molecular target: Androgen receptor (Homo sapiens) (UniProt P10275); test: qHTS assay for small molecule antagonists of androgen receptor signaling (AID 588516; active = well fitted curve in the direction sought with a large enough effect in the signal ratio, with a control signal flat, not every such curve was filed as active; the % refers to the signal ratio)
Androgen receptor (Homo sapiens), sequence (P10275 whole entry, looked up): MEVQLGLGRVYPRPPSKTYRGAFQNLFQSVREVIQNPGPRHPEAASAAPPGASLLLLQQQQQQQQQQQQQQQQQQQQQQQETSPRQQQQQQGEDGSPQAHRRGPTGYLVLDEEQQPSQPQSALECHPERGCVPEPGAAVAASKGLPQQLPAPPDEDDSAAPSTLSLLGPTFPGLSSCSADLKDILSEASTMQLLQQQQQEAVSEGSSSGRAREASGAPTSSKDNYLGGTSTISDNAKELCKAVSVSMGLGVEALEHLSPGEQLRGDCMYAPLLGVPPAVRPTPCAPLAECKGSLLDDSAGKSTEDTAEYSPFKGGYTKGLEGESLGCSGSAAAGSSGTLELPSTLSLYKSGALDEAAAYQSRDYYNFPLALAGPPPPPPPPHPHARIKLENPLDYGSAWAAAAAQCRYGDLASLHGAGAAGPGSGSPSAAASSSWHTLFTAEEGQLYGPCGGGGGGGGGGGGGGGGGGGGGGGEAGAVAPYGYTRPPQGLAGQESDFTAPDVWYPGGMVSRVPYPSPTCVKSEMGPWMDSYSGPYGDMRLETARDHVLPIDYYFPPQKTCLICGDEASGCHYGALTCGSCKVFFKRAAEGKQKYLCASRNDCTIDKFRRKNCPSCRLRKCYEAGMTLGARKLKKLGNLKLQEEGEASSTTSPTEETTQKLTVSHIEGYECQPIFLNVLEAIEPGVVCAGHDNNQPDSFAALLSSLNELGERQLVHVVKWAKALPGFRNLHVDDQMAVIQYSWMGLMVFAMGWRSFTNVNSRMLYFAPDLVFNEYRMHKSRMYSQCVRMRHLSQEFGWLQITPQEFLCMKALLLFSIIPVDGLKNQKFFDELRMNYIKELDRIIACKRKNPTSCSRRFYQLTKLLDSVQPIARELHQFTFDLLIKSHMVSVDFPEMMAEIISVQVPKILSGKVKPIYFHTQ
How it was run: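 Cells were plated and incubated 5 h, compounds added in titration, then R1881 (10 nM final) as agonist. After 16 h at 37 C, CCF4 substrate was loaded for 2 h at room temperature and fluorescence measured.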

[2] = molecular target: Glucocorticoid receptor (Homo sapiens) (UniProt P04150); test: qHTS assay for small molecule agonists of glucocorticoid receptor signaling (AID 588532; active = well fitted curve in the direction sought with a large enough effect in the signal ratio, with a control signal flat; the % refers to the signal ratio); conditions: HeLa MMTV-bla, beta-lactamase ratio, agonist, 18 h; stronger effect = higher value; percent of dexamethasone control, DMSO zero
Glucocorticoid receptor (Homo sapiens), sequence (P04150 whole entry, looked up): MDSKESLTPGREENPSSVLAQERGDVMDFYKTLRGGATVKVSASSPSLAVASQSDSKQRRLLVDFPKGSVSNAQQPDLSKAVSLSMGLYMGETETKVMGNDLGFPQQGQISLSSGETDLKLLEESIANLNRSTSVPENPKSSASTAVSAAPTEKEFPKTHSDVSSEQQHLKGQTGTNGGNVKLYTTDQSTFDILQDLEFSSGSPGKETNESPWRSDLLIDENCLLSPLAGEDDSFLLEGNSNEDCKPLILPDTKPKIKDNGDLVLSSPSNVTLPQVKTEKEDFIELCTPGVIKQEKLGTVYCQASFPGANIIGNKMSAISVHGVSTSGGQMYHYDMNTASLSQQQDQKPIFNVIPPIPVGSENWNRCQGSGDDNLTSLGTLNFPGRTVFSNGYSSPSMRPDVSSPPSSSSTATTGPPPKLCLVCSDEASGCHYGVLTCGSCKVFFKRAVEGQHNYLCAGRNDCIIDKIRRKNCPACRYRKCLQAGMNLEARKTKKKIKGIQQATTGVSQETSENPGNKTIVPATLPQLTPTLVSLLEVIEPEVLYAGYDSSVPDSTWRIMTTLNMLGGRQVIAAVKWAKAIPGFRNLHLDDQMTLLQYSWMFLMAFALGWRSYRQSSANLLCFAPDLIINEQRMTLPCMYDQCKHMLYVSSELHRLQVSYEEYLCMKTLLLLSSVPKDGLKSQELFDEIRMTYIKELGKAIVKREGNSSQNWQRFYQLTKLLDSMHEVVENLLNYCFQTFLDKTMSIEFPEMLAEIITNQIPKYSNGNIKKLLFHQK
How it was run: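 Titration series, up to 92 uM, applied to GRE-bla HeLa cells for 18 h at 37 C. Detection by CCF4 FRET substrate after 2 h at RT.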

[3] = qHTS assay for small molecule antagonists of peroxisome proliferator-activated receptor delta signaling (AID 588535; active = well fitted inhibition curve with a large enough effect in the signal ratio, with a control signal flat, not every such curve was filed as active; the % refers to the signal ratio;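 for max response: cells co-treated with a PPAR-delta agonist as stimulator during compound exposure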); conditions: HEK293T PPARd-UAS-bla, beta-lactamase FRET ratio, 18 h; 460 nm channel
How it was run: (§1)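 Inhibition of PPAR-delta response element-driven beta-lactamase expression is measured in HEK293T cells exposed to a compound titration series for 18 hrs at 37 C. Half-maximal inhibition comes from Hill equation fitting.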

[4] = molecular target: Peroxisome proliferator-activated receptor delta (Homo sapiens) (UniProt Q03181); test: as above
Peroxisome proliferator-activated receptor delta (Homo sapiens), sequence (Q03181 whole entry, looked up): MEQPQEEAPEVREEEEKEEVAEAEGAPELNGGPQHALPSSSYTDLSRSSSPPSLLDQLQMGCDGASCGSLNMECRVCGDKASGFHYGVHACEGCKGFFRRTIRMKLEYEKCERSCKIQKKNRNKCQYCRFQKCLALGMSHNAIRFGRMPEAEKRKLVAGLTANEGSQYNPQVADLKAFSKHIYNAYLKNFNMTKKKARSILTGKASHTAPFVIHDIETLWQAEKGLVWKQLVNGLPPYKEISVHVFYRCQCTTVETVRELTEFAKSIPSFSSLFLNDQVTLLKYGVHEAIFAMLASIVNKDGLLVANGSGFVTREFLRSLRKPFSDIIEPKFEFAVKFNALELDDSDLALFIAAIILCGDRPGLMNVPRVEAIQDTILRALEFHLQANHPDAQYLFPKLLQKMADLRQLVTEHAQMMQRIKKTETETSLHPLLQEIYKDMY
How it was run: as §1

[5] = molecular target: Peroxisome proliferator-activated receptor gamma (Homo sapiens) (UniProt P37231); test: qHTS assay for small molecule agonists of peroxisome proliferator-activated receptor gamma signaling (AID 588536; active = well fitted curve in the direction sought with a large enough effect in the signal ratio, with a control signal flat, not every such curve was filed as active; the % refers to the signal ratio)
Peroxisome proliferator-activated receptor gamma (Homo sapiens), sequence (P37231 whole entry, looked up): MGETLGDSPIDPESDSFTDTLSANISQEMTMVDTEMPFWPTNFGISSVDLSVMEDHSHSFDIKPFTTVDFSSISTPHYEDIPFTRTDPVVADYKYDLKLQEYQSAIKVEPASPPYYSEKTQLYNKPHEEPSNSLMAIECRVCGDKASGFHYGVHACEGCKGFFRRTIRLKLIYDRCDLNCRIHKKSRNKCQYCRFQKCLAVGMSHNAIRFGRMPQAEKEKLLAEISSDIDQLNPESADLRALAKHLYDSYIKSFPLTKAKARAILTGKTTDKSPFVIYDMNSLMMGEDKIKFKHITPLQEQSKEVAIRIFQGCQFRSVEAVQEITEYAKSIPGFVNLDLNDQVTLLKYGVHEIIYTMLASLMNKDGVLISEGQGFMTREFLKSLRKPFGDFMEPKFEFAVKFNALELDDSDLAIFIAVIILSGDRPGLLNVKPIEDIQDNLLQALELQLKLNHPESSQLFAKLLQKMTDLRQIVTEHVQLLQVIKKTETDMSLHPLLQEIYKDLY
How it was run: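 Cells were plated and held 6–6.5 h at 37 C, then compounds were added as a titration series. After a further 16 h, CCF4 dye was loaded for 2 h at room temperature and emission at 460/530 nm recorded.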

[6] = molecular target: Vitamin D3 receptor (Homo sapiens) (UniProt P11473); test: qHTS assay for small molecule antagonists of vitamin D receptor signaling (AID 588541);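 note: receptor activated by calcitriol during compound treatment; series mostly up to about 77 µM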
Vitamin D3 receptor (Homo sapiens), sequence (P11473 whole entry, looked up): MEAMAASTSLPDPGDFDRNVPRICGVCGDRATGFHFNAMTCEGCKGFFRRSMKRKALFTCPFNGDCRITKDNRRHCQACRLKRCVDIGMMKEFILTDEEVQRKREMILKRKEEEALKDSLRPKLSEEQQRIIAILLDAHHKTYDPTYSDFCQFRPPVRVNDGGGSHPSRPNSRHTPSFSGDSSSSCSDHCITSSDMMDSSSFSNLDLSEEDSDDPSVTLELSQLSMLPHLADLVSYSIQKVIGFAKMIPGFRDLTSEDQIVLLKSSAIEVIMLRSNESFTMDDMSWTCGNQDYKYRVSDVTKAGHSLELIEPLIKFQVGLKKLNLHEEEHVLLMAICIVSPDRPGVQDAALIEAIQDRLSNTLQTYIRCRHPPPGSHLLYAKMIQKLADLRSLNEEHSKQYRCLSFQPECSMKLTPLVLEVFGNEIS
How it was run: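 VDR-UAS-bla HEK293T cells (2000/well, 2% charcoal-stripped FBS) were treated with titrated compounds plus 1-alpha,25-dihydroxyvitamin D3 (50 nM or 3 nM final) for 16 h at 37 C. CCF4 beta-lactamase fluorescence was read; Hill fits gave IC50.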

[7] = molecular target: Vitamin D3 receptor (Homo sapiens) (UniProt P11473); test: qHTS assay for small molecule agonists of vitamin D receptor signaling (AID 588543)
How it was run: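 Reporter cells (HEK293T, VDR-UAS-bla) were seeded in medium with 2% charcoal-stripped serum and incubated 5 h, then compounds in concentration series were added for 16 h at 37 °C. Stimulation was scaled between DMSO basal and 50 nM 1α,25-dihydroxyvitamin D3.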

[8] = molecular target: Bile acid receptor (Homo sapiens) (UniProt Q96RI1); test: qHTS assay for small molecule antagonists of farnesoid X receptor signaling (AID 588526)
Bile acid receptor (Homo sapiens), sequence (Q96RI1 whole entry, looked up): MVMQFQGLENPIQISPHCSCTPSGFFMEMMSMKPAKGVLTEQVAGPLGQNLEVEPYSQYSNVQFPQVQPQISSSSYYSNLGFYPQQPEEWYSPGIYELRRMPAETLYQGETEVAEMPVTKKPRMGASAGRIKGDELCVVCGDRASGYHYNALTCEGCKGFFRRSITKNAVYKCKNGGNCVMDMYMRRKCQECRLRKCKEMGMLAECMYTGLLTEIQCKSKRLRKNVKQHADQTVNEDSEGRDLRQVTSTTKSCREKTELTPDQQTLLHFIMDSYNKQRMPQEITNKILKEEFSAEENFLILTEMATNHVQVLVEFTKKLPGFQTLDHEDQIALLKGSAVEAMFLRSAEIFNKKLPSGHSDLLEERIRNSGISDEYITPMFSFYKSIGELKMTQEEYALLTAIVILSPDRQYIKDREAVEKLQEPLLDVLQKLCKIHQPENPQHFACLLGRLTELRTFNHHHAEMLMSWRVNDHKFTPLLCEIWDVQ
How it was run: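 Concentration-response titrations were fitted to the Hill equation for half-maximal inhibition and maximal response, with data normalised to 50 uM chenodeoxycholic acid and DMSO control wells. Cells: FXR-UAS-bla HEK293T, dialyzed FBS.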

[9] = molecular target: Glucocorticoid receptor (Homo sapiens) (UniProt P04150); test: qHTS assay for small molecule antagonists of glucocorticoid receptor signaling (AID 588533; active = well fitted inhibition curve with a large enough effect in the signal ratio, with a control signal flat, not every such curve was filed as active; the % refers to the signal ratio;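 note: cells stimulated with 2 nM dexamethasone as agonist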)
How it was run: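 Antagonist-mode qHTS: compound titrations added to GRE-bla HeLa cells, then dexamethasone 2 nM final; 18 h, 37 C. CCF4 FRET fluorescence normalized to dexamethasone and DMSO; IC50 from Hill fit.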

[10] = molecular target: Peroxisome proliferator-activated receptor gamma (Homo sapiens) (UniProt P37231); test: qHTS assay for small molecule antagonists of peroxisome proliferator-activated receptor gamma signaling (AID 588537; active = well fitted inhibition curve with a large enough effect in the signal ratio, with a control signal flat, not every such curve was filed as active; the % refers to the signal ratio;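 note: reporter cells co-stimulated with 50 nM rosiglitazone agonist during compound treatment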)
How it was run: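 Compounds are tested as concentration series for inhibition of rosiglitazone-driven (50 nM) reporter expression in GeneBLAzer PPAR-gamma-UAS-bla HEK293 cells. After 16 h at 37 C, CCF4 substrate is added for 2 h at room temperature and blue/green fluorescence is measured.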

| Structure (SMILES) | outcome [1] | activation [2] | max response [3] | Potency [4] | outcome [5] | outcome [6] | outcome [7] | outcome [8] | outcome [9] | outcome [10] |
| --- | --- | --- | --- | --- | --- | --- | --- | --- | --- | --- |
| ClCCl | inactive | -3.26% (inactive) | 23.4% | inactive | inactive | inactive | inactive |  |  |  |
| N#Cc1ccccc1 |  | 4.79% (inactive) | -16.3% | inactive | inactive | inactive | inactive | inactive | inactive | inactive |
| CC(=C/C=C/C(C)=C/C=C/C=C(C)/C=C/C=C(C)/C=C/C(=O)O)/C=C/C(=O)O | inactive | -6.11% (inactive) | 11.7% | inactive |  | inactive | inactive | inactive | inactive | inactive |
| CC(=O)CC(C)C | inactive | 21.2% (inactive) | 19.2% | inactive | inactive | inactive | inactive | inactive | inactive |  |
| CCCOCC(C)OCC(C)O (stereo not drawn) | inactive |  | -11.5% | inactive | inactive | inactive | inactive | inactive | inactive |  |
| C=C(C)C(=O)OCCCCCC |  | 8.12% (inactive) | 4.68% | inactive | inactive | inactive | inactive | inactive | inactive | inactive |
| BrC(Br)C(Br)Br | inactive | -1.02% (inactive) | -3.11% | inactive | inactive | inactive | inactive |  |  | inactive |
| O=C(O)CCSSCCC(=O)O | inactive | -5.98% (inactive) | 29.9% | inactive |  | inactive | inactive | inactive | inactive |  |
| Nc1cccc([N+](=O)[O-])c1 | inactive |  |  |  | inactive |  |  | inactive | inactive | inactive |
| CCCCCCCCC/C=C/CC1CC(=O)OC1=O (stereo not drawn) | inactive | 0.907% (inactive) |  |  | inactive | inactive | inactive | inactive | inactive |  |
| c1ccsc1 | inactive |  | -2.14% | inactive | inactive | inactive |  |  | inactive | inactive |
| Nc1cccc2c(=O)[nH][nH]c(=O)c12 |  | 0.411% (inactive) | -7.57% | inactive | inactive |  |  | inactive | inactive |  |
| O=C1CCCCC1 | inactive | -2.34% (inactive) | 1.87% | inactive |  | inactive | inactive |  |  |  |
| Cc1cccc([N+](=O)[O-])c1C(=O)O |  | 4.26% (inactive) | 7.62% | inactive | inactive | inactive | inactive | inactive | inactive | inactive |
| COc1cccc2sc(N)nc12 | inactive |  | -34.4% | inactive | inactive | inactive | inactive | inactive |  |  |
| CCOc1cc(OCC)c(C(C)=O)cc1OCC | inactive | -0.956% (inactive) |  |  |  | inactive | inactive | inactive |  | inactive |
| Nc1ccc(Cl)cc1[N+](=O)[O-] | inactive | -4.92% (inactive) | 66.3% | inactive | inactive | inactive | inactive |  | inactive | inactive |
| FC(F)(F)c1cccc(Cl)c1 | inactive | -8.16% (inactive) |  |  |  |  |  | inactive |  |  |
| NC(=S)NNC(N)=S |  | -4.1% (inactive) and -4.08% (inactive) | -7.61% and 32% | inactive | inactive |  |  | inactive | inactive | inactive |
| Cc1cccc(C(=O)O)c1 | inactive |  | -5.23% | inactive | inactive | inactive | inactive |  |  | inactive |
| O=C(Cl)c1ccccc1[N+](=O)[O-] | inactive | -0.396% (inactive) |  |  | inactive |  |  |  |  |  |
| Cc1ccc(C)cc1 | inactive | -0.888% (inactive) | -6.55% | inactive |  | inactive | inactive | inactive | inactive |  |
| Nc1cc(S(=O)(=O)O)ccc1O | inactive | -0.152% (inactive) | 15.9% | inactive | inactive | inactive | inactive |  |  |  |
| O=Cc1ccc(Cl)cc1 | inactive |  | 7.54% | inactive |  | inactive | inactive |  |  | inactive |
| Cc1ccc(Cl)cc1N |  | -7.53% (inactive) | -18.2% | inactive | inactive | inactive | inactive | inactive | inactive | inactive |
| CCN(Cc1ccccc1)c1ccccc1 | inactive |  |  |  | inactive |  |  |  |  |  |
| Cc1ccc(S(=O)(=O)NC2CCCCC2)cc1 |  | -3.36% (inactive) | 42.4% | inactive | inactive |  |  | inactive | inactive |  |
| CC(C)c1ccccc1 | inactive | -12.7% (inactive) |  |  | inactive | inactive | inactive | inactive | inactive | inactive |
| Cc1ccc(N(C)C)cc1 | inactive | -4.85% (inactive) | 17.3% | inactive | inactive | inactive | inactive |  | inactive |  |
